# About 27,000 (9.3%) of roughly 290,000 compounds were called active. Many of the other results were omitted from the sample, so actives are more common in it than they were. Values without a mark were called inactive. Rule as the data show it: active = inhibition mostly above about 28% (no sharp cut-off); inactive = mostly below about 43%.
# Assay: A qHTS for Small Molecule Inhibitors of Shiga Toxin; also: 0% is about no effect
# Settings: Vero cells, Shiga toxin protein synthesis inhibition reporter; at 38.7 µM, hits give high values
row,Structure (SMILES),inhibition
1,CNC(=O)CN1C(=O)NC(c2ccccc2)(c2ccccc2)C1=O,-7.36%
2,O=C1CSC(=S)N1c1ccc(Cl)c(Cl)c1,24.6%
3,NNc1nc2c(Cl)cccc2s1,69.4% (active)
4,COc1ccc(N(C(=O)c2snc(C(N)=O)c2N)C(C(=O)NC2CCCC2)c2ccc(C)o2)c(OC)c1 (stereo unspecified),-6.03%
5,O=C(N/C(=C\c1ccc([N+](=O)[O-])cc1)C(=O)N1CCCCC1)c1ccco1,-18.7%
6,CS(=O)(=O)c1ccccc1C(=O)Nc1ccc2sccc2c1,-5.25%
7,COc1ccc(S(=O)(=O)NCC(=O)NCc2cc(=O)n(C)c(=O)n2C)cc1F,-4.87%
8,C/C(CC(=O)NCc1ccc(Cl)cc1)=N\NC(=O)COc1ccc(C)cc1Br,2.05%
9,COc1ccc(NC(=O)CCC(=O)Nc2cc(OC)c(NC(=O)c3ccco3)cc2OC)c(OC)c1,2.68%
10,O=C(CN1C(=O)COc2ccc(Cl)cc21)Nc1ccc(N2CCOCC2)cc1,-16.6%
11,COc1ccc(NC(=O)NNC(=O)COc2cc(C)c(Cl)c(C)c2)c(OC)c1,-7.12%
12,CN(CCN1CCOCC1)Cc1nc(-c2ccc3c(c2)OCO3)no1,13.4%
13,Cc1nc2ccc(C(=O)N3CCN(c4ccccc4)CC3)cc2s1,11.9%
14,O=c1[nH]c(=O)n(Cc2ccco2)c2c1C(C(F)(F)F)(C(F)(F)F)N=C(c1ccco1)N2,58.8% (active)
15,O=C(CCCO)N/N=C/c1cc(Br)ccc1O,13.6%
16,Cc1cccc(C(=O)NCCCN(C)CCCNC(=O)c2cccc(C)c2)c1,-6.03%
17,N#Cc1cccc(CSc2ncnc(N)n2)c1,3.32%
18,CC(=O)Nc1ccc(C(=O)/C=C/c2ccc[nH]2)cc1,77.1% (active)
19,CCOC(=O)[C@@H]1[C@H]2COc3cc(OC)ccc3[C@@H]2N2C(=O)N(c3cccc(C)c3)C(=O)[C@@]12C,-1.2%
20,O=C(c1cc(COc2ccc(F)cc2F)on1)N1CCOCC1,81.3% (active)
21,CC1CCN(c2c(NCc3ccc(C(=O)NCc4ccccc4)cc3)c(=O)c2=O)CC1,-6.77%

row,Structure (SMILES),inhibition
1,O=C(Nc1cccnc1)c1ccc(Cl)c([N+](=O)[O-])c1,52.4%
2,O=C(CS(=O)(=O)Cc1ccccc1)NCC1CCCO1 (stereo unspecified),-4.38%
3,COC(=O)c1ccc(NC(=O)c2cc(Cl)ccc2OC)cc1,1.91%
4,Cc1nnc(SCc2cccc(Cl)c2)n(N)c1=O,-4.93%
5,COc1cccc(NC(=O)Nc2nnc(N3CCCCC3C)s2)c1 (stereo unspecified),53.2% (active)
6,Cc1cc(OC(=O)c2ccccc2Cl)ccc1N1C(=O)CCC1=O,60.4% (active)
7,CCc1cccc(NC(=O)C2CCCN(S(=O)(=O)c3ccc4[nH]c(=O)ccc4c3)C2)c1 (stereo unspecified),-5.44%
8,O=C1CCCc2nn(-c3ccccc3)nc21,54.6% (active)
9,CC(C)/C=N/NC(=O)c1cc(Br)ccc1O,30.6%
10,O=C(Nc1ccccc1C(=O)N1CCCCC1)c1ccco1,-5.5%
11,COc1cc(C(=S)N2CCOCC2)ccc1O,-13.2%
12,CC(C)CNC(=S)NNC(=O)c1nn(C)cc1Cl,4.35%
13,CCCOc1ccc(N/C=C/C(=O)C(C)(C)C)cc1,49% (active)
14,CC(=O)c1cccc(NC(=O)c2cc(C)nn2-c2ccccc2)c1,30.5%
15,Cc1ccc(NC(=O)c2ccc(Oc3ncccn3)cc2)cc1,54.9% (active)
16,CC(NC(=O)Nc1ccc2c(c1)OCO2)c1ccncc1 (stereo unspecified),19.2%
17,CN(Cc1ccccc1)C(=O)c1ccc(COc2ccccc2)cc1,12.4%
18,CC(Cc1cccs1)NC(=O)NC1CCCCC1 (stereo unspecified),35.2%
19,COc1ccc(NC(=O)CCNC(=O)Cn2cnc3sc4c(c3c2=O)CCCC4)cc1OC,7.2%
20,CC1CCCC(C)N1/N=C/c1ccccc1OC(F)F (stereo unspecified),-12.3%
21,Cc1[nH]c(C)c(S(=O)(=O)N2CCN(c3cccc(C(F)(F)F)c3)CC2)c1C(=O)N1CCCCC1,-4.18%

row,Structure (SMILES),inhibition
1,Cc1ccc(C(=O)c2c(NC(=O)c3ccncc3)sc3c2CCCC3)cc1,-0.844%
2,O=C(NC(=S)Nc1ncccn1)c1ccccc1Br,9.32%
3,CN(C)Cc1c(O)ccc2c(=O)c(-c3ccccc3Cl)coc12,2.96%
4,CS(=O)(=O)N1CCN(c2cccc(Cl)n2)CC1,-4.33%
5,O=C(NCCO)C(=O)NCC(c1ccc2c(c1)OCO2)N1CCN(c2ccc(F)cc2)CC1 (stereo unspecified),17.7%
6,Cc1ccnc(N2CCCC(C(=O)NC3CC3)C2)n1 (stereo unspecified),-10.6%
7,CCN(CC)C(=O)C(=O)Nc1cccc(Br)c1,106% (active)
8,COc1ccc(/C=N/NC(=O)c2ccccc2)cc1OS(=O)(=O)c1ccccc1,59.1% (active)
9,CCN(c1ccccc1)S(=O)(=O)c1cc2c(cc1C)n(C)c(=O)c(=O)n2C,10.4%
10,COc1ccc(NC(=O)C(CC(C)C)NC(=O)C2CCC(C)CC2)cc1 (stereo unspecified),35.8%
11,O=C(NC1CCCCC1)C1CCC(CNS(=O)(=O)c2ccccc2)CC1 (stereo unspecified),2.14%
12,CC(=O)Nc1ccccc1C(=O)OCC(=O)c1cccc2ccccc12,-4.88%
13,O=[N+]([O-])c1cccc(S(=O)(=O)NCc2ccccn2)c1,-7.29%
14,O=C(OCc1nc2ccccc2[nH]1)C1CCCCC1,29.7% (active)
15,Cn1c(S(=O)(=O)O)nc2ccccc21,-9%
16,O=C(c1cc(COc2cccc(C(F)(F)F)c2)on1)N1CCSCC1,26.5%
17,O=C(Cc1cccs1)Nc1nnc(C2CC2)s1,18.3%
18,COc1ccc(/C=C2\SC(=S)N(CCC(=O)Nc3cccc(C(=O)O)c3)C2=O)cc1OC,2.9%
19,N#CCSc1nc(-c2ccccc2)nc2ccc(F)cc12,4.25%

# From PubChem BioAssay AID2315 (National Center for Advancing Translational Sciences (NCATS), 2010)
